Screening data from PubChem.
Only some compounds are listed: those with a hit (about 6.2% of all), similar ones and a draw of the others.
Luc counter: counter-screen: inhibitors of Kinase-Glo firefly luciferase; Kinase-Glo luciferase, ATP luminescence, 8 min; Potency, µM (top dose mostly 38.3 µM), for inactives: top-dose activity change, negative = inhibition, usual class: inhibitors; actives 0.28% (n = 200,000); AID 1379; further: nearly all actives have a fitted effect of over 60% in size
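Recombinant Kinase-Glo luciferase, 10 uM ATP (linear range), luciferin; imidazole pH 7.2 / KCl / MgCl2 / Tween / BSA buffer; 8 min RT; luminescence.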
Gal4-VP16 FLuc: Gal4-VP16 reporter inhibition counter-screen. Drosophila S2 Gal4-VP16 UAS-luciferase, luminescence, 20 h. Potency, µM (series often up to 53.6 µM), for inactives: top-dose activity, negative = inhibition, most hits filed as inhibitors. actives 3.5% (n = 310,000). AID 2546;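 further: Gal4-VP16 expression switched on by copper sulfate through the metallothionein promoter; nearly all actives have a fitted effect of over 50% in size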
RORg inh: ROR gamma (mouse) transcription inhibition | AID 2551 | Drosophila S2 Gal4-RORgamma UAS-luciferase reporter, 20 h | P51450 | actives 5.4% (n = 310,000) | Potency, µM (doses to about 53.6 µM), for inactives: top-dose activity change, negative = inhibition, most hits filed as inhibitors; further: nearly all actives have a fitted effect of over 60% in size
Target sequence (P51450 whole entry, looked up, the tested form may be a part): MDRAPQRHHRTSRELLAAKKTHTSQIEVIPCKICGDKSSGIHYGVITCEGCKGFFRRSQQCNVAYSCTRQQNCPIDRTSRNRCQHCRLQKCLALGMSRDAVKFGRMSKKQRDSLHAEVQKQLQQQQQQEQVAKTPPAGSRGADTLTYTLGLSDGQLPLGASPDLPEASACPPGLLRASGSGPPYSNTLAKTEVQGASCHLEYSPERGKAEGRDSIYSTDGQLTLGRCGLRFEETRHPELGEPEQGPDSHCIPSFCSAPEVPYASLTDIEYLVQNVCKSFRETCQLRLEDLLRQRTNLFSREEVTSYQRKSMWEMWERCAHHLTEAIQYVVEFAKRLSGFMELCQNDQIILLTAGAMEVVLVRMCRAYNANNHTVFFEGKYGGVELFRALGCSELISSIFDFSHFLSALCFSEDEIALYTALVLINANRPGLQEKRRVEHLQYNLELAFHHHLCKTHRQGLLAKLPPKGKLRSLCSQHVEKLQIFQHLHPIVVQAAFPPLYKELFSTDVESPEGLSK
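A Gal4/UAS one-hybrid system in insect cells: metallothionein-promoter Gal4–ROR gamma fusion plus Photinus luciferase reporter. Copper sulfate 700 uM final, 20 hr ambient incubation, luminescent detection after 10 min with reagent.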
The depositor's hits bear a star; ? = inconclusive; . = no result given; [ ] = another dose, or the depositor's remark. The call rests on the fitted dose curve; in most records, active means well fitted curve in the direction sought with a large enough effect; inconclusive means small, poorly fitted or top-dose-only effect, or another doubt; inactive means no such curve, though single readings can be large; an effect the other way counts as inactive or inconclusive. On the % scale 0 is the no-effect control and ±100 the full control effect; potency means the concentration at half of the fitted maximal effect.

SMILES | Luc counter | Gal4-VP16 FLuc | RORg inh
Cc1nn(-c2ccccc2)c(Cl)c1/C=N/NC(=O)c1ccco1 | 2% | -2% | 22%
Cc1c(C(=O)Nc2ccccc2)sc2nc[nH]c(=O)c12 | 2% | 27% | 34%
CCOc1ccc(C(=O)NCCc2ccccc2)cc1 | -11% | 8.9µM* | 8.9µM*
CCCCn1c(/C=C/c2ccco2)nc2ccccc21 | -19% | ? | 13µM*
COC(=O)c1[nH]c2ccccc2c1NC(=O)c1c(F)cccc1F | . | -1% | -24%
O=C(Cn1nnc(-c2ccccc2Cl)n1)N/N=C/c1ccc(-c2cccc(Cl)c2)o1 | 4% | 6.3µM* | 7.1µM*
CC(C)n1nnnc1SCC(=O)Nc1ccccc1F | . | -1% | 2%
COc1ccc(NC(=S)N(CCCN2CCCCC2)Cc2cccs2)cc1 | 0% | -10% | -12%
O=[N+]([O-])c1ccc(/C=N\NS(=O)(=O)c2ccc(F)cc2)o1 | . | 14µM* | ?
COC(=O)C1=C(C)N(Cc2ccccc2)C(=NCc2ccccc2)N[C@H]1c1cccc(F)c1 | . | -16% | ?
CC1C=C[C@@H]2[C@H](C1)C(=O)N(Cc1ccccc1)[C@H]2c1ccccc1Br (some centres not stated) | -2%[39.9 µM] | 4% | 36%
CCOc1ccc(NC(=S)Nc2ccc(OC(F)(F)F)cc2)cc1 | 0% | ? | ?
COc1ccc2nc(-c3ccc(N)cc3)[nH]c2c1 | 10µM* | 10µM* | 7.9µM*
COc1ccc(S(=O)(=O)N2CCN(c3ncccn3)CC2)cc1OC | . | -14% | -24%
Cc1c(C)c2c(OCC(=O)N[C@@H](CC(C)C)C(=O)O)cc3c(c2oc1=O)CCC(C)(C)O3 | . | -4% | 0%
Cc1cccc(C(=O)NC(=S)NNC(=O)c2ccc(Cl)cc2)c1 | -2% | ? | 10µM*
C=CCn1c(SCc2ccc(F)cc2)nnc1-c1sc2nc(C)cc(C)c2c1N | . | -2% | -10%
Oc1ccccc1/C=N/Nc1ccccc1 | -8% | -12% | 22%
CC(C)C[C@H](NC(=O)c1nc[nH]c1C(=O)N1CCN(C(=O)OC(C)(C)C)CC1)C(=O)OCc1ccccc1 | . | ? | 8.9µM*
Cn1cc(CNCCCn2ncc3ccccc32)c(-c2ccccc2F)n1 | 3% | -8% | 28%
O=S(=O)(O)c1ccc2cc(N=Nc3cc(S(=O)(=O)O)c4cccnc4c3O)ccc2c1 | -4%[7.66 µM] | . | .
CC1(C)[C@@H]2CC[C@@]1(CS(=O)(=O)Nc1ccccc1)C(=O)C2 | -4%[7.66 µM] | . | .
COc1ccc(C(=O)N2CCC[C@@]3(CCN(Cc4ccncc4)C3)C2)cc1 | -3% | 0% | 4%
COc1ccc(CCCn2ncc3c2nc(N)n2nc(-c4ccco4)nc32)cc1 | 1%[39.9 µM] | -19% | 37%
COc1ccccc1NC(=S)NNC(=O)c1ccc(O)cc1 | -5% | ? | ?
SMILES | Luc counter | Gal4-VP16 FLuc | RORg inh
S=C1NC2(CCCC2)N=C1c1ccccc1 | 1% | -3%[10 µM] | 5µM*
COc1cc2ncnc(NCc3ccc4c(c3)OCO4)c2cc1OC | . | -10% | 4%
CCn1cc(C(=O)O)c(=O)c2cnc(N3CCN(C(=S)NC(=O)c4ccc(Cl)cc4)CC3)nc21 | . | -1% | 1µM*
[N-]=[N+]=NC[C@@H]1O[C@@H](n2cnc3c(N)ncnc32)[C@@H]2O[C@@H]21 | -2%[7.66 µM] | . | .
O=[N+]([O-])c1ccc(-c2nnc(CNC3CCCC3)o2)cc1 | 3% | 25% | ?
O=C(N=c1nc2ccccn2s1)c1ccccc1 | 2.5µM* | 5% | 0%
CN(Cc1ccc(F)cc1)Cc1nc(-c2cnccn2)no1 | 1% | 2% | 2%
Cc1ccc(C(=O)N/C(=C\c2cccs2)C(=O)NCCc2c[nH]c3ccccc23)cc1 | 2% | -7% | 25%
COc1cc(C(=O)NC(=S)Nc2nccs2)cc(OC)c1OC | -2% | ? | 3.2µM*
Cc1c(NC(=S)NC(=O)C(C)(C)C)c(=O)n(-c2ccccc2)n1C | 0% | 2% | -5%
COc1ccc(C)cc1NC(=O)c1cnc2sccn2c1=O | 3% | 3% | 3%
O=C(NNC1=NCCC1)c1cccc(S(=O)(=O)N2CCCC2)c1 | 0% | ? | 8.9µM*
Cc1cc(C)n2nc(C(=O)N/N=C/c3cccs3)nc2n1 | -1% | 3% | 15%
CCCCCC(CC)COC(=O)CC(C(=O)OCC(CC)CCCC)S(=O)(=O)O (configuration not stated) | . | -5% | -27%
CSc1ccccc1OCc1cc(C(=O)N2CCc3[nH]cnc3C2c2ccccn2)no1 (configuration not stated) | . | -2% | -28%
CN(CC(=O)Nc1ccc(N2CCOCC2)cc1)Cc1c(O)ccc2ccccc12 | -2% | 18% | 1.8µM*
O=C(CNS(=O)(=O)c1cccc(Br)c1)NCC1CCCCC1 | . | -2% | -3%
Cc1cc(-n2nc3ccc(Cl)cc3n2)c(O)c(C(C)(C)C)c1 | . | -4% | 4%
COC(=O)c1cc(OC)c(OC)cc1NC(=S)Nc1cc(Cl)ccc1OC | . | 1.4µM* | 1.3µM*
O=C(Nc1nc(-c2ccccn2)cs1)c1ccccc1-n1cnnn1 | . | -14% | 5µM*
C#CCn1ccc(O)c(Cc2ccccc2)c1=O | . | 2% | 37%
Nc1nonc1-n1nnc(C(=O)N/N=C/c2cc(Br)ccc2O)c1CNc1ccccc1 | . | 7.1µM* | 5µM*
Cc1ccc(-c2nc3ccccc3c(=O)n2Cc2ccccc2)cc1 | -1% | 15% | 30%
Oc1c([C@H](Nc2ccccn2)c2ccccc2)ccc2cccnc12 | 0%[7.66 µM] | . | .
Cn1c(=O)c2[nH]c(CCNC(=O)c3ccccc3)nc2n(C)c1=O | -5%[7.66 µM] | . | .
